# Assay outcomes deposited in PubChem BioAssay by several laboratories.
# A3G deaminase – blocks human APOBEC3G single-stranded DNA deamination; recombinant A3G, ssDNA deamination FAM/TAMRA fluorescence; Q9HC16; AID 493012; 330,000 tested, 0.28% active; inhibition, % at 20 µM;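 active = inhibition of at least 40% at 20 µM, with no more than 30% in the related APOBEC3A deaminase screen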;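 note: plate controls were DMSO wells with A3G for no effect and wells lacking A3G enzyme for full effect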
# Target sequence (Q9HC16 whole entry, looked up): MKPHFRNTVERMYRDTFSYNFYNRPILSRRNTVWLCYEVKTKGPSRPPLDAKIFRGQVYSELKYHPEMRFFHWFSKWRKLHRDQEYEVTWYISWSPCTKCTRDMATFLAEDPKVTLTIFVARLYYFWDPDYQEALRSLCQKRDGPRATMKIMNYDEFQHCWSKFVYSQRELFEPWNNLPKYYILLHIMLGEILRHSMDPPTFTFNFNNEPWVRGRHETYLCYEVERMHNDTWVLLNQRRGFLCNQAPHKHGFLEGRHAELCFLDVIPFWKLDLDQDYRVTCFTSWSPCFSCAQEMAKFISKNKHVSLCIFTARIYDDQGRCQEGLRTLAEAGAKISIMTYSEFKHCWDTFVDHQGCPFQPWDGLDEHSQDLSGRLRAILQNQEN
# A3A deaminase – human APOBEC3A DNA deaminase inhibition; 330,000 tested, 0.41% active; recombinant A3A, FAM/TAMRA ssDNA deamination fluorescence; inhibition, % at 20 µM; P31941;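 active = at least 40% inhibition at 20 µM here, with at most 30% in a related deaminase screen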;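 note: plate controls were A3A with DMSO for no effect and wells lacking A3A enzyme for full effect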
# Target sequence (P31941 whole entry, looked up): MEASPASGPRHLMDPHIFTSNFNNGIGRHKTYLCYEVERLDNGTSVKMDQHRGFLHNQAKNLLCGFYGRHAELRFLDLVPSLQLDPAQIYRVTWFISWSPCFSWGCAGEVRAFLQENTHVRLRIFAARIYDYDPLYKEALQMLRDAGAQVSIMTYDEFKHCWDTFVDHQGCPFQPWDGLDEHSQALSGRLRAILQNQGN
# NALP1 inh – blocks the NALP1 inflammasome reconstituted in yeast. S. cerevisiae NALP1/ASC/caspase-1 growth, X-gal OD620, 72 h. inhibition, % at 10 µM. 280,000 tested, 0.61% active; in the data active = inhibition mostly above about 24%, no sharp cut-off; inactive = mostly below about 32%
# CTSL1 counter – cathepsin L1 inhibition, PFM18AAP counter-screen; recombinant F. hepatica cathepsin L1, Z-Leu-Arg-MCA fluorescence; inhibition, % at 5.96 µM; 300,000 tested, 0.49% active;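 active = inhibition above the mean of all tested compounds plus 3 SD, set per screening campaign, cut at about 17% in these data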;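 note: 0% = plate median of test compound wells and 100% = 1 µM Z-Phe-Ala-diazomethylketone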
# sPLA2-III inh – Inhibits HGIII-sPLA2 liposome hydrolysis, primary screen; QFRET BODIPY PC-A2 liposome hydrolysis, fluorescence; inhibition, % at 12.2 µM; Q9NZ20; 370,000 tested, 0.56% active;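 active = inhibition above mean plus 3 SD of compounds lying within the high and low control bounds, cut at about 19% in these data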;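 note: 0% = median of test compound wells and 100% = no enzyme DMSO wells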
# APOBEC3A confirm – confirmation of human APOBEC3A DNA deaminase inhibitors | shares compounds with A3A deaminase | recombinant A3A, ssDNA deaminase UDG fluorescence assay | inhibition, % at 20 µM | 1,400 tested, 63% active | AID 493151;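 active = inhibition reaching a set limit, 80% of the first screen's cutoff, at 20 µM in any replicate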;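 note: plate controls were DMSO wells with A3A for no effect and wells lacking A3A enzyme for full effect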
# UDG ctr A3A – counter-screen for APOBEC3A inhibitors: UDG | shares compounds with A3A deaminase | UDG counterscreen, FAM/TAMRA uracil oligo fluorescence | inhibition, % at 20 µM | 1,000 tested, under 10 active | AID 504714; call rule not given here
# Starred values were filed as active, the others as inactive; · = not tested or not shown. Shown are actives, neighbours in structure and some others; about 2% of the full set was active somewhere.
SMILES,A3G deaminase,A3A deaminase,NALP1 inh,CTSL1 counter,sPLA2-III inh,APOBEC3A confirm,UDG ctr A3A
CNC(=O)c1c(C)[nH]c(=S)c(C#N)c1-c1ccco1,16,-2,-1,4,0,·,·
CCCn1c(=O)c2sccc2n2c(CCCC(=O)NCc3ccco3)nnc12,15,46*,16,2,3,34*,·
COc1ccc2c(c1)c(=O)oc1cc(OCC(=O)N3CCc4ccccc4C3)ccc12,11,45*,-3,-2,-2,71*,-2
COc1ccc(C2CC(c3ccccc3)=NN2C(=O)COC(=O)c2ccc(Cl)nc2)cc1 (centres undefined),5,6,26,-6,-14,·,·
Cc1ccc2[nH]cc(/C=C/c3cc[n+](C)cc3)c2c1,-14,49*,12,·,-54,67*,-8
CC(=O)NC(=S)NNC(=O)COc1ccc(Br)cc1,·,·,-12,·,-6,·,·
O=[N+]([O-])c1ccccc1CSc1ccccn1,-4,-1,-13,-1,-4,·,·
O=C(NCc1ccc2c(c1)OCO2)c1cc(-n2cnnc2)ccc1Cl,12,57*,-3,-4,4,72*,-1
COc1ccc(CCN2C(=O)CC(Sc3ncccc3C(=O)O)C2=O)cc1OC (centres undefined),-4,98*,1,-2,-2,-5,2
C=CCOc1ccc(C(c2c(C(=O)O)[nH]c3ccccc23)c2c(C(=O)O)[nH]c3ccccc23)cc1,24,55*,-4,3,-89,41*,-3
CCNC(=S)NNC(=O)c1nn(C)c(C)c1Cl,-4,3,-26,0,6,·,·
CCC(Sc1ccccc1C(=O)O)C(=O)O (centres undefined),4,10,-2,5,-5,·,·
COc1cc(/C=N/n2c(-c3cc(C)[nH]n3)n[nH]c2=S)ccc1O,35,-6,-18,1,0,·,·
C[N+]1(C2CCC3CCCC2C3O)CCCCC1 (centres undefined),21,65*,16,-1,2,68*,4
COC(=O)C(C)N1C(=O)S/C(=C\c2ccc(-c3ccc(C(=O)O)cc3C)o2)C1=O (centres undefined),12,51*,5,0,-15,62*,-2
Cc1ccc(/C=C/C(=O)c2ccc(O)cc2)cc1,-2,-5,-3,-1,-29,·,·
CC(=O)c1ccc(NC(=O)C[n+]2ccc(N(C)C)cc2)cc1,-3,-5,0,·,4,·,·
COc1cc(/C=C/c2cccc[n+]2C)ccc1OCC(=O)Nc1ccccc1C,23,82*,22,-2,3,72*,0
COc1cc(NC(=O)c2noc3c2CCC3)c(OC)cc1Cl,21,49*,10,3,10,55*,1
CCN(CC)CCCNC(=O)C1CCN(c2ncnc3c2sc2cccc(F)c23)CC1,-1,48*,·,-2,-2,2,1
O=S(=O)(Nc1ccon1)c1ccc(Br)s1,-5,76*,3,6,1,-2,-3
Clc1ccc(N=c2ssnc2Cl)nc1,20,-1,-19,8,10,·,·
O=C(c1ccc(=O)oc1)N1CCOCC1,29,95*,0,5,14,84*,·
O=[N+]([O-])c1ccc(OCCCN2CCC(C(O)(c3ccccc3)c3ccccc3)CC2)c(Cl)c1,·,·,·,·,-14,·,·
CC(=O)c1ccc(-c2csc(N3CCC(C(N)=O)CC3)n2)cc1,-7,-4,·,·,·,·,·
SMILES,A3G deaminase,A3A deaminase,NALP1 inh,CTSL1 counter,sPLA2-III inh,APOBEC3A confirm,UDG ctr A3A
O=C(COc1cccc(C(F)(F)F)c1)NCC(c1ccco1)N1CCCC1 (centres undefined),2,46*,·,·,0,3,·
CSc1ccc(CNc2ccccn2)cc1,9,48*,3,-5,8,3,·
COC(=O)c1sccc1NC(=S)Nc1ccccc1,1,1,24,7,11,·,·
C#CCNC(=O)C[C@H]1C[C@@]2(C(=O)OC)C(=C[C@H](C3CCCC3)O[C@@H]2C)N(Cc2ccc(Cl)cc2Cl)C1=O,·,·,·,·,-7,·,·
C=CCN1[C@H](C#N)[C@@H](c2ccc(Br)cc2)[C@H]1CO,·,·,·,·,1,·,·
O=S1(=O)c2c(cccc2N2CCC[C@H]2CO)O[C@@H]2CCN1C2,·,·,·,·,0,·,·
Cc1ccc(S(=O)(=O)CCC(=O)N2CCN(c3ccccc3F)CC2)cc1,-6,-2,2,-3,0,·,·
S=c1[nH]nc(-c2ccc(Cl)cc2)n1Cc1ccccc1,30,1,-4,7,17,·,·
C=CCn1c2[n+](c3ccccc3c1=O)CCCCC2,14,67*,4,1,-1,52*,-2
Oc1ccccc1/C=N/[n+]1ccccc1,15,69*,3,-7,1,66*,-1
O=C(O)c1cccc(-n2cccc2/C=C2\NC(=O)N(Cc3ccc(F)cc3)C2=O)c1,29,87*,3,2,-7,74*,-2
CC(C)(C)OC(=O)N1CCC(c2ccc[nH]2)(c2c[nH]c3ccccc23)CC1,·,·,·,·,-23,·,·
Cc1ccc(S(=O)(=O)Cc2ccc(C(=O)N3CCc4ccccc4C3)o2)cc1,11,41*,-31,-1,-7,34*,-3
CC(=O)OC12CCCN(C1)/C(=C/c1cccnc1)C2 (centres undefined),·,·,·,·,2,·,·
COc1ccc(OCc2nnc(SCc3ccc(C(=O)O)cc3)o2)cc1,-4,0,1,-6,-5,·,·
O=C(c1cccnc1)N1CCN(c2ccc(Cl)cc2)CC1,-6,48*,13,-9,16,-4,-2
CCN(CC(=O)Nc1ccc(NC(C)=O)cc1)C(=O)/C=C/c1cn(-c2ccccc2)nc1-c1cccs1,4,45*,·,4,-20,16,·
S=C(N/N=C/c1ccc(Br)cc1)N1CCCCC1,-6,-6,-20,-1,3,·,·
CN(C)C(=O)NC1c2ccccc2-c2ccccc21,-10,-2,9,-2,-1,·,·
COCCN1Cc2cccc(C(=O)NCc3ccccc3OC)c2C1=O,-1,96*,9,-4,2,-1,-4
Cc1cc(/C=N/NC(=O)C(O)(c2ccccc2)c2ccccc2)c(C)n1-c1cccc(C(=O)O)c1,23,45*,31,-1,-19,26,·
FC(F)(F)c1ccc2c(c1)N1CCCC1CN2 (centres undefined),-1,1,3,3,2,·,·
S=c1[nH]nc(C2CCCCC2)n1/N=C/c1ccccc1,11,1,5,-7,6,·,·
C[n+]1ccccc1C1CCCC/C1=N\NC(N)=S (centres undefined),14,84*,5,1,1,55*,-1
Cn1c(=O)c2ncn(CC(=O)NC3CCCCCC3)c2n(C)c1=O,12,43*,4,11,5,15,·
